# In the library only some 2.2% were active in any assay of this set; here they are far more common.
# PAX8 reporter = inhibitors of PAX8-driven TPO luciferase reporter, primary screen, RMG-I cells, single concentration | SteadyGlo, 24 h | inhibition, % at 12.6 µM | 360,000 tested, 1.2% active;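 active means mean replicate inhibition at least 60% with every replicate also reaching 60%; inconclusive means only one of the two criteria is met; inactive means mean below 60% and not all replicates reaching 60%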;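 further: luciferase light reporting Pax8 driven TPO promoter activity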
# EBV LMP1 NFkB = EBV LMP1-driven NF-kappaB luciferase reporter inhibitors, primary screen, cell-based, luminescence, single point | LMP1-induced NF-kappaB luciferase reporter cells | inhibition, % at 12.5 µM | 350,000 tested, 0.69% active | AID 504558, 2011; in the data active means inhibition above about 41%; inconclusive means no clear call, values can overlap the other calls
# TRPM1 prom inh = inhibitors of MITF-dependent TRPM1 promoter reporter, primary screen, cell-based, SK-MEL-5, single point, luciferase. 330,000 tested, 0.83% active. SK-MEL-5 TRPM1 promoter luciferase, 24 h. inhibition, % at 12.5 µM;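 active means mean inhibition across replicates of 60% or more, whatever share of single replicates reaches that level; inconclusive means some that reach 60%, reason not given; inactive means mean inhibition across replicates below 60%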
# LGR2 antag = inhibitors of bursicon-induced LGR2 CRE-luciferase signal, primary screen, cell-based, HEK293, CRE-luciferase reporter, bursicon stimulation; bursicon-stimulated, 4 h; inhibition, % at 9.99 µM; 380,000 tested, 0.35% active; AID 720647, 2013;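 active means drop in luminescence signal, shown as inhibition above about 50% in the replicate tests, limit read from the data, passing the limit was not always enough; inconclusive means probably only some replicates passing the limit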;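 further: agonist challenge used bursicon conditioned medium at about half maximal strength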
# EWS-Fli block = EWS/Fli-driven NR0B1 reporter inhibitors, primary screen, A673 cells, NR0B1 luciferase, luminescence, MLPCN library. 350,000 tested, 0.67% active. inhibition, % at 12.6 µM. viability-normalised;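 active means mean inhibition of at least 50% after viability correction, with every replicate also passing that limit; inconclusive means mean reaches 50% but only one of two replicates passes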;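 further: firefly luciferase signal divided by Alamar Blue viability fluorescence both relative to DMSO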
# Shn3 inh set2 = reduction of Shn3 3'UTR firefly luciferase signal, primary screen, Schnurri-3 inhibitor project, cell-based, Clone20 osteoblasts, set 2; Clone20 osteoblast Shn3 3'UTR firefly luciferase, 24 h; inhibition, % at 12.5 µM; 360,000 tested, 0.52% active; AID 588674, 2011;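 active means mean inhibition of at least 75% with every replicate also reaching 75%; inconclusive means mean inhibition at least 75% but some replicate below; inactive means mean inhibition below 75%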
# Hits are given with their value; - = inactive; ? = inconclusive; . = not tested or not shown.
SMILES,PAX8 reporter,EBV LMP1 NFkB,TRPM1 prom inh,LGR2 antag,EWS-Fli block,Shn3 inh set2
Cc1ccccc1-c1ccc2c(c1)O[C@H](CN(C)C(=O)Nc1ccc(F)cc1)[C@H](C)CN([C@@H](C)CO)S2(=O)=O,-,.,.,-,-,.
CCCNc1nc2c(c(=O)n(C)c(=O)n2C)n1Cc1cccc(C)c1,.,-,-,-,-,96
O=C(N[C@H]1C/C=C\C[C@H](CC(=O)N(CCO)Cc2ccccc2)C(=O)N[C@@H](c2ccccc2)COC1=O)OCC1c2ccccc2-c2ccccc21,.,-,-,.,.,-
C[C@H]1CN([C@@H](C)CO)C(=O)Cc2cc(NS(=O)(=O)c3cn(C)cn3)ccc2O[C@H]1CN(C)CC1CCCCC1,-,.,.,-,-,.
CC(=O)n1cc(CO)c2ccccc21,.,-,-,-,-,-
CN1\C(=C/C=C/C=C/C=[N+](C)C)C(C)(C)c2ccccc21,-,-,-,.,66,89
CCCC(=O)NC(c1ccco1)c1cc(Cl)c2cccnc2c1O (configuration not stated),.,-,-,.,.,-
N=c1ccn(CC(=O)c2ccc(-c3ccccc3)cc2)cc1,83,-,-,-,-,-
Cn1cnc(S(=O)(=O)N[C@H]2C=C[C@@H](CC(=O)NCC3CC3)O[C@@H]2CO)c1,-,.,.,-,-,.
Cc1cccc2c3c([nH]c12)[C@H]1CCC(=O)N1CC3,-,.,.,.,-,.
O=C(Nc1ccc(F)cc1)c1nc(S(=O)(=O)Cc2ccccc2)ncc1Cl,104,-,62,-,56,94
COc1ccc2c3c([nH]c2c1)[C@@H](CO)N(C(=O)CN(C)C)CC31CN(CC2CCCC2)C1,-,.,.,-,-,.
Cc1ccc(C(=O)NCC(=O)N(C)Cc2cccc(F)c2)s1,-,50.7,-,-,-,-
Nc1nc(N)c2cc(S(=O)(=O)c3ccc4ccccc4c3)ccc2n1,-,-,.,-,-,85
Cc1cccc(CS(=O)(=O)c2ncc(Cl)c(C(=O)NCc3ccccc3)n2)c1,-,-,87,-,.,95
C[C@@H]1CN([C@H](C)CO)C(=O)c2c(c3ccccc3n2C)-c2ccccc2CO[C@@H]1CN(C)C,88,.,.,-,-,.
Cc1ccccc1CS(=O)(=O)c1ncc(Cl)c(C(=O)Nc2ccc(F)cc2)n1,-,52,91,-,56,95
CO[C@@H]1CN(C)C(=O)c2cc(NS(=O)(=O)c3cn(C)cn3)ccc2OC[C@@H](C)N(Cc2cccc(Cl)c2)C[C@H]1C,-,.,.,-,-,.
C[C@@H]1CN([C@@H](C)CO)S(=O)(=O)c2ccc(C#CC3CC3)cc2O[C@H]1CN(C)C(=O)C1CCCCC1,.,.,.,-,-,.
CC1CCN(c2ccccc2NC(=O)c2ccc([N+](=O)[O-])o2)CC1,-,-,-,-,-,-
Cc1csc(SCC(=O)NCc2ccccc2)n1,-,-,-,-,-,-
CCNC(=O)[C@H]1[C@H](CO)[C@H]2Cn3c(ccc(/C=C/c4ccccc4)c3=O)[C@@H]1N2,-,.,.,-,-,.
Cc1noc(C)c1S(=O)(=O)N(C)C[C@@H]1OCCCC[C@H](C)Oc2ccc(NC(=O)Nc3ccc(F)cc3)cc2C(=O)N([C@H](C)CO)C[C@@H]1C,61,.,.,-,-,.
O=C(C1CCCCC1)N1CCN(c2ncccn2)CC1,.,48.2,-,-,.,-
Cc1nc(SCC(=O)N(C)C2CCS(=O)(=O)C2)c2ccccc2n1 (configuration not stated),-,-,-,-,-,-
SMILES,PAX8 reporter,EBV LMP1 NFkB,TRPM1 prom inh,LGR2 antag,EWS-Fli block,Shn3 inh set2
CC(=NNC(=S)N1CCCCCC1)c1cccc2cccnc12,-,52,-,-,-,?
CC(=O)NCCNC(=O)c1ccc(CSc2nc3ccccc3s2)cc1,-,-,-,67,.,-
Cc1cccc(Cn2ncc(Cl)c(Cl)c2=O)c1,.,-,-,99,?,-
COc1cccc(/C=N/Nc2nc3ccccc3[nH]2)c1O,-,83,-,-,-,?
c1cc2c(cc1C1=NNC(=NC3CC3)SC1)OCCO2,96,84,95,55,79,-
C=CC(=O)Nc1cccc(Nc2nc(N[C@H]3CC[C@H](N(C)C)CC3)nc3c2ncn3C(C)C)c1,.,91.5,90.0,.,.,-
CCS(=O)(=O)N[C@H]1CC[C@@H](CC(=O)NCc2ccc(Cl)cc2)O[C@@H]1CO,-,.,.,.,-,.
O=C(N[C@@H]1C/C=C\C[C@@H](CC(=O)N(CCO)Cc2ccccc2)C(=O)NC[C@H](c2ccccc2)OC1=O)OCC1c2ccccc2-c2ccccc21,-,-,-,-,-,88
CO[C@@H]1CN(C)C(=O)c2ccc(NS(=O)(=O)CC(F)(F)F)cc2OC[C@@H](C)N(C(=O)c2ccc3c(c2)OCO3)C[C@H]1C,-,.,.,-,-,.
CC(C)n1c(/C=C/[C@H](O)C[C@H](O)CC(=O)O)c(-c2ccc(F)cc2)c2ccccc21,.,-,-,.,.,89
COc1ccc(NC(=O)Nc2nc(C(N)C3CCCCC3)cs2)cc1 (configuration not stated),-,.,.,-,-,-
N#CC(Cc1ccccc1OC(F)F)c1nc2ccccc2[nH]1 (configuration not stated),75.7,-,-,-,-,-
CCn1c(SCC(=O)OCc2ccccc2)nnc1-c1ccco1,.,-,-,-,-,-
C[C@@H]1CCCCO[C@@H](CN(C)S(=O)(=O)c2ccc(F)cc2)[C@@H](C)CN([C@@H](C)CO)C(=O)c2cc(NC(=O)CCC(F)(F)F)ccc2O1,-,.,.,-,-,.
NC(=O)[C@@H]1CC2(CC(c3cccc(NC(=O)CC(c4ccccc4)c4ccccc4)c3)=NO2)CN1C(=O)COc1ccc(Cl)cc1 (some centres not stated),77,-,-,-,-,-
Cc1ccc(C(=O)c2cc([N+](=O)[O-])ccc2N2CCOCC2)cc1,-,-,-,-,.,-
Cn1nnnc1Sc1ncnc2scc(-c3ccc(Cl)cc3)c12,-,-,90,57,-,-
Cc1cccc2c(N)c3c(nc12)CCCC3 (tested in a mixture with another compound),-,-,-,-,-,-
COc1ccc2c(c1)[n+](=O)c(C(C)=O)c(C)n2[O-],-,-,-,.,.,-
Cc1ccc(S(=O)(=O)NC[C@@H]2CC[C@@H]3[C@@H](CN3Cc3cc(F)ccc3F)O2)cc1,.,.,.,.,-,.
COc1cnc(-c2ccccn2)nc1N(C)C,-,-,-,-,-,89
CN(C)c1ccc2nc3ccc(=[N+](C)C)cc-3sc2c1,-,-,73,.,-,-

# Source: PubChem BioAssay (Broad Institute)
